Data reported in the supplement of paper PMC11219838.
Unmarked numbers belong to inactive results.

Tested on: Caenorhabditis elegans dauer (daf-2(e1370))
Test: proportion of mobile C. elegans dauer larvae relative to DMSO control (fraction of DMSO control); higher = more viable, less nematicidal, active = 0.63 or less; extreme values may be limits of the assay
Details: 60 µM; 5 days; temperature: 20 °C
Summary of the method: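 Compound was added by pinning to 60 µM final, giving 0.6% v/v DMSO, in 96-well plates containing about 20 C. elegans dauers per well in liquid NGM. These dauers came from synchronized larvae held on MYOB plates with E. coli OP50 for 48 h at 25 °C. Plates were sealed and shaken at 200 rpm at 20 °C for 5 days. Under a dissection microscope, the proportion of mobile worms was scored relative to DMSO wells, and two biological replicates were averaged.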

Compound	proportion of mobile C. elegans dauer larvae
Cc1c(C)n(C(=O)CSc2nnc(-c3ccccc3)o2)c2ccccc12	1
COc1cccc(-c2noc(COc3ccc(Cl)cc3)n2)c1	1
C(=C\c1ccccc1)/CSc1nnc(-c2ccncc2)o1	1
CCOc1cc(-c2nc(-c3cc4ccccc4nc3OC)no2)cc(OCC)c1OCC	1
Ic1cccc(-c2nc(-c3cccnc3)no2)c1	1
Cc1ccc(-c2noc(COc3ccc(Cl)cc3C)n2)cc1	1
Cc1cc(C)c(C)c(OCc2nc(-c3ccccc3)no2)c1	1
CCOc1ccccc1-c1nnc(SCC(=O)Nc2ccccc2)o1	1
O=C(CSc1nnc(-c2ccc(Cl)cc2)o1)Nc1ccc(F)cc1	1
Cc1ccc(C)c(-c2nc(-c3cccnc3)no2)c1	0.727
CCSc1nnc(-c2ccc(Cl)cc2Cl)o1	0 (active)
Cc1ccc(SC(C)c2nc(-c3cccnc3)no2)cc1 (stereo not drawn)	1
Cc1ccc(C)c(-c2nc(-c3ccncc3)no2)c1	0.385 (active)
COc1ccccc1CC(=O)Nc1ccc(-c2noc(-c3ccc(Cl)cc3)n2)cc1	1
c1ccc(-c2noc(C3COc4ccccc4O3)n2)cc1 (stereo not drawn)	0.539 (active)
Clc1ccc(-c2nc(-c3ccccc3Br)no2)cc1	1
COc1ccc(CC(=O)Nc2ccc(-c3noc(-c4ccccc4Br)n3)cc2)cc1	1
Brc1cccc(-c2nc(-c3ccncc3)no2)c1	1
O=C(CSc1nnc(-c2cccc3ccccc23)o1)Nc1cccc(F)c1	1
COc1ccc(CSc2nnc(-c3ccc(Cl)cc3Cl)o2)cc1	1

Compound	proportion of mobile C. elegans dauer larvae
Cc1ccc(-c2nnc(SCC(=O)Nc3ccccc3)o2)cc1	1
COc1cccc(-c2nnc(SCC(=O)Nc3cccc(C(F)(F)F)c3)o2)c1	1
COc1nc(C)ccc1-c1noc(-c2ccccc2Br)n1	1
Cc1ccc(SCc2nc(-c3ccccc3)no2)cc1	1
COc1ccc(NC(=O)CSc2nnc(-c3ccccc3C)o2)cc1	1
CCCC(=O)Nc1ccccc1-c1nc(-c2cccnc2)no1	1
CC(=O)Nc1cccc(-c2nnc(SCc3ccccc3)o2)c1	1
O=C(CSc1nnc(-c2ccc(Br)cc2)o1)Nc1cccc2ccccc12	1
Fc1ccc(-c2noc(-c3ccc(Br)cc3)n2)cc1	1
COc1ccc(-c2noc(COc3ccc(C)c(C)c3)n2)cc1	1
Clc1ccc(OCc2nc(-c3ccc4c(c3)OCO4)no2)cc1	1
Cc1ccccc1-c1noc(-c2cccc(Br)c2)n1	1
Cc1ccc(-c2noc(CSc3nc(C)cc(C)n3)n2)cc1	1
O=C(CSc1nnc(-c2cccnc2)o1)c1ccc2ccccc2c1	1
O=C(Nc1ccccc1-c1nc(-c2cccnc2)no1)c1cccs1	1
COc1cccc(-c2noc(-c3cccc(F)c3)n2)c1	1
CCOc1ccccc1-c1nc(-c2ccc(Cl)cc2)no1	1
O=C(CSc1nnc(-c2cccc3ccccc23)o1)c1ccc(F)cc1	1
CC(C)c1ccc(OCc2nc(-c3ccccn3)no2)cc1	1

Tested on: Ditylenchus dipsaci
Test: proportion of mobile D. dipsaci (mixed stage) relative to DMSO control (fraction of DMSO control); higher = more viable, less nematicidal, active = 0.86 or less; extreme values may be limits of the assay
Details: 60 µM; 5 days; temperature: 20 °C
Summary of the method: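 D. dipsaci were grown on pea plants in Gamborg B-5 agar and extracted through a filter funnel into water, and about 20 worms were added per 96-well well in distilled water. Compound was pinned to 60 µM final (0.6% v/v DMSO), and sealed plates were shaken at 200 rpm for 5 days at 20 °C. After 2 µL 1 M NaOH was added, mobile worms were scored microscopically. Mobility was expressed relative to DMSO controls and averaged over two biological replicates.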

Compound	proportion of mobile D. dipsaci
Cc1c(C)n(C(=O)CSc2nnc(-c3ccccc3)o2)c2ccccc12	1
COc1cccc(-c2noc(COc3ccc(Cl)cc3)n2)c1	1
C(=C\c1ccccc1)/CSc1nnc(-c2ccncc2)o1	1
CCOc1cc(-c2nc(-c3cc4ccccc4nc3OC)no2)cc(OCC)c1OCC	1
Ic1cccc(-c2nc(-c3cccnc3)no2)c1	1
Cc1ccc(-c2noc(COc3ccc(Cl)cc3C)n2)cc1	1
Cc1cc(C)c(C)c(OCc2nc(-c3ccccc3)no2)c1	1
CCOc1ccccc1-c1nnc(SCC(=O)Nc2ccccc2)o1	1
O=C(CSc1nnc(-c2ccc(Cl)cc2)o1)Nc1ccc(F)cc1	1
Cc1ccc(C)c(-c2nc(-c3cccnc3)no2)c1	1
CCSc1nnc(-c2ccc(Cl)cc2Cl)o1	0.739 (active)
Cc1ccc(SC(C)c2nc(-c3cccnc3)no2)cc1 (stereo not drawn)	1
Cc1ccc(C)c(-c2nc(-c3ccncc3)no2)c1	1
COc1ccccc1CC(=O)Nc1ccc(-c2noc(-c3ccc(Cl)cc3)n2)cc1	1
c1ccc(-c2noc(C3COc4ccccc4O3)n2)cc1 (stereo not drawn)	1
Clc1ccc(-c2nc(-c3ccccc3Br)no2)cc1	1
COc1ccc(CC(=O)Nc2ccc(-c3noc(-c4ccccc4Br)n3)cc2)cc1	1
Brc1cccc(-c2nc(-c3ccncc3)no2)c1	1
O=C(CSc1nnc(-c2cccc3ccccc23)o1)Nc1cccc(F)c1	1
COc1ccc(CSc2nnc(-c3ccc(Cl)cc3Cl)o2)cc1	1

Compound	proportion of mobile D. dipsaci
Cc1ccc(-c2nnc(SCC(=O)Nc3ccccc3)o2)cc1	1
COc1cccc(-c2nnc(SCC(=O)Nc3cccc(C(F)(F)F)c3)o2)c1	1
COc1nc(C)ccc1-c1noc(-c2ccccc2Br)n1	1
Cc1ccc(SCc2nc(-c3ccccc3)no2)cc1	1
COc1ccc(NC(=O)CSc2nnc(-c3ccccc3C)o2)cc1	1
CCCC(=O)Nc1ccccc1-c1nc(-c2cccnc2)no1	1
CC(=O)Nc1cccc(-c2nnc(SCc3ccccc3)o2)c1	1
O=C(CSc1nnc(-c2ccc(Br)cc2)o1)Nc1cccc2ccccc12	1
Fc1ccc(-c2noc(-c3ccc(Br)cc3)n2)cc1	1
COc1ccc(-c2noc(COc3ccc(C)c(C)c3)n2)cc1	1
Clc1ccc(OCc2nc(-c3ccc4c(c3)OCO4)no2)cc1	1
Cc1ccccc1-c1noc(-c2cccc(Br)c2)n1	1
Cc1ccc(-c2noc(CSc3nc(C)cc(C)n3)n2)cc1	1
O=C(CSc1nnc(-c2cccnc2)o1)c1ccc2ccccc2c1	1
O=C(Nc1ccccc1-c1nc(-c2cccnc2)no1)c1cccs1	1
COc1cccc(-c2noc(-c3cccc(F)c3)n2)c1	1
CCOc1ccccc1-c1nc(-c2ccc(Cl)cc2)no1	1
O=C(CSc1nnc(-c2cccc3ccccc23)o1)c1ccc(F)cc1	1
CC(C)c1ccc(OCc2nc(-c3ccccn3)no2)cc1	1
